Compounds without any hit were thinned out: in the full panel of roughly 83,000, 20% have a hit.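 In brief: 96-well plates, 48 h treatment, single concentration, percent growth endpoint.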 A number with no mark means an inactive call. Activity calls are given as the source filed them. The calls were made as follows: active = growth percent below 10; inactive = the rest.
How the values were obtained:
Assay in all cases: NCI-60 one-dose screen, 48 h (100 = growth as untreated, 0 = no growth, -100 = all killed)
Conditions in all cases: 10 µM unless noted
HCT-15 colon = test system: HCT-15 colon
HT29 colon = test system: HT29 colon
SNB-75 CNS = test system: SNB-75 CNS
SNB-19 CNS = test system: SNB-19 CNS
U251 CNS = test system: U251 CNS
PC-3 prostate = test system: PC-3 prostate
SK-MEL-5 melanoma = test system: SK-MEL-5 melanoma
UACC-62 melanoma = test system: UACC-62 melanoma
LOX IMVI melanoma = test system: LOX IMVI melanoma
SK-MEL-28 melanoma = test system: SK-MEL-28 melanoma

Row | SMILES | growth (HCT-15 colon) | growth (HT29 colon) | growth (SNB-75 CNS) | growth (SNB-19 CNS) | growth (U251 CNS) | growth (PC-3 prostate) | growth (SK-MEL-5 melanoma) | growth (UACC-62 melanoma) | growth (LOX IMVI melanoma) | growth (SK-MEL-28 melanoma)
1 | CC(C)CCC1(CCCl)C(=O)NC(=O)NC1=O | 98.9% | 109% | 85.3% | 97.7% | 94.4% | 98.8% | 97.4% | 97.6% | 97% | 98.4%
2 | CCCCCCCCC(CO)NCCc1ccccc1 (stereo not given) | 102% | 73.6% | 108% | 102% | 93.3% | 73.5% | 101% | 98.5% | 103% | 108%
3 | C=COC(=O)CCN1CC1 | 109% | 110% | 101% | 96.3% | 101% | 97.5% | 105% | 97.9% | 100% | 113%
4 | CO[C@H](C(=O)O)[C@@H]1Cc2cc3cc(OC4CC(OC5CC(O)C(O)C(C)O5)C(O)C(C)O4)c(C)c(O)c3c(O)c2C(=O)[C@H]1OC1CC(OC2CC(OC3CC(C)(O)C(O)C(C)O3)C(O)C(C)O2)C(O)C(C)O1 (stereo not given in full) | 38.7% | 7.12% (active) | -55.1% (active) | 10.8% | 10.1% | 19.7% | -17.2% (active) | -68.1% (active) | -6.05% (active) | -5.84% (active)
5 | CCOP(=O)(NC[C@H]1O[C@](O)(CO)[C@@H](O)[C@@H]1O)OCC | 100% | 96.2% | 80.2% | 97% | 101% | 85.9% | 96.5% | 99.8% | 92.8% | 116%
6 | CC(C)(C)N1CC1C#N (stereo not given) | 99.6% | 105% | 98.3% | 97.2% | 100% | 103% | 105% | 104% | 101% | 110%
7 | CCC[CH2][Sn]([CH2]CCC)([CH2]CCC)[O]c1ccc(Cl)cc1Cl | -62.5% (active) | -52.3% (active) | -93.6% (active) | -81% (active) | -74% (active) | -70% (active) | -99.8% (active) | -88.4% (active) | -81.4% (active) | -96.9% (active)
8 | CC(C)=CCC[C@H](C(=O)O)[C@@H]1CC[C@]2(C)C3=C(CC[C@@]12C)[C@@]1(C)CC[C@H](O)C(C)(C)[C@@H]1CC3 | 97.7% | 91% | 90.1% | 97.1% | 94.5% | 84.8% | 103% | 96.1% | 102% | 103%
9 | O=P(Oc1ccc(Cl)cc1)(N1CC1)N1CC1 | 88.7% | 72.5% | 74.2% | 91% | 82.6% | 76.1% | 86.2% | 58% | 83.1% | 98.3%
10 | CC1(C)N=C(N)N=C(N)N1c1ccc(CCCCc2ccc(Cl)c(S(=O)(=O)F)c2)c(Cl)c1 | 37.3% | 16.3% | 35.1% | 31.6% | 28.8% | 15.1% | 10.6% | 16.2% | 13.6% | 58.2%
11 | CC(=O)C(c1c(O)c2ccccc2oc1=O)c1cc(=O)oc2c1ccc1ccccc12 (stereo not given) | 101% | 109% | 67.8% | 90.7% | 91.5% | 85.7% | 96.5% | 91.1% | 96.6% | 110%
12 | COC(=O)[C@H](Cc1c[nH]c2ccccc12)NC(=O)[C@@H](OC)[C@@H]1Cc2cc3cc(OC4CC(OC5CC(O)C(O)C(C)O5)C(O)C(C)O4)c(C)c(O)c3c(O)c2C(=O)[C@H]1OC1CC(OC2CC(OC3CC(C)(O)C(O)C(C)O3)C(O)C(C)O2)C(O)C(C)O1 (stereo not given in full) | 15.9% | 4.98% (active) | -88.5% (active) | 7.09% (active) | 6.13% (active) | -10.4% (active) | -72.1% (active) | -52.7% (active) | -3.17% (active) | -27.9% (active)
13 | Clc1ccc(CO/N=C(\Cn2ccnc2)c2ccc(Cl)cc2Cl)c(Cl)c1 | 6.36% (active) | -19.4% (active) | 30.4% | 17.7% | -21.2% (active) | 4.16% (active) | -93.5% (active) | 1.19% (active) | -47.4% (active) | 28%
14 | NC1CC2CCCCC2CC1(O)c1ccccc1 (stereo not given) | 102% | 102% | 80.9% | 103% | 96.4% | 92.8% | 102% | 105% | 91.9% | 111%
15 | CC(=O)O[C@@H]1CC[C@]2(C)[C@H]3CC[C@]4(C)C(=O)CC[C@H]4[C@@H]3C[C@@H]3SC(N)=N[C@@]32C1 | 35.2% | 10.2% | 73.2% | 54.7% | 37% | 71% | 32.5% | 38.2% | 66.3% | 72.2%
16 | CN1C(=O)N[C@H]2[C@@H]3NC(=O)c4ccc(Br)n4[C@@H]3C[C@]21O | 3.29% (active) | -15.6% (active) | -70.3% (active) | -15.6% (active) | -13.8% (active) | -11.7% (active) | -76.7% (active) | -54.2% (active) | -42% (active) | -34.9% (active)
17 | CC1=C([Te]c2ccc(O)cc2)C(=O)c2ccccc2C1=O | 13.6% | 1.03% (active) | -3.63% (active) | 12.3% | 10% | 5.85% (active) | -94.6% (active) | 5.4% (active) | 5.05% (active) | -12.4% (active)
18 | CC1(C)C(C(=O)c2cn(CCCCF)c3ccccc23)C1(C)C | 91.9% | 48.8% | 96% | 104% | 86% | 85% | 92.1% | 88.4% | 92.9% | 116%
19 | CCOC(=O)[C@@H](C)C[C@H](Cc1ccccc1)NC(=O)c1csc([C@@H](C[C@H](C(C)C)N(C)C(=O)[C@@H](NC(=O)[C@H]2CCCCN2C)C(C)(C)CC)OC(C)=O)n1 | 8.77% (active) | -4.94% (active) | -5.95% (active) | 17.6% | 9.55% (active) | 24.1% | -15.3% (active) | 33.1% | 14.3% | 38.6%
20 | Clc1ccc2nnnn2n1 | 24.7% | 12.9% | 80.3% | 91.7% | 34.4% | 25.7% | 30.2% | 45.4% | 16.3% | 51.9%
21 | CCCCN(CCCC)P(=O)(Oc1ccccc1)Oc1ccccc1 | 68.1% | 39.1% | 50.9% | 60.1% | 53.1% | 38.6% | 67% | 60.1% | 67.7% | 94.1%
22 | O=C1NC(=O)C(=Cc2cccn2CCCCCn2c3ccccc3c(=O)c3ccccc32)C(=O)N1 | 92.8% | 103% | 101% | 101% | 96.8% | 91% | 98.6% | 90.7% | 95.3% | 111%
23 | CCCCCCCCOC(=O)CCN1CC1 | 101% | 111% | 110% | 112% | 95.6% | 104% | 105% | 109% | 96.9% | 113%
24 | COC(=O)C12CC(NC(=O)c3csc([C@@H](C[C@H](C(C)C)N(C)C(=O)[C@@H](NC(=O)[C@H]4CCCCN4C)C(C)C)OC(C)=O)n3)(C1)C2 | 5.8% (active) | 2.39% (active) | 47% | 29.1% | 20.7% | 23% | -38.8% (active) | 37.2% | 22.2% | 62.4%
